Shiga toxin inh – Shiga toxin inhibition; Vero cells, Shiga toxin protein synthesis inhibition reporter; inhibition, % at 38.7 µM; 290,000 tested, 9.2% active; in the data active means inhibition mostly above about 28%, no sharp cut-off; inactive means mostly below about 43%
Pf growth 48h – P. falciparum growth inhibition at 48 hours (one generation); AID 504832; 310,000 tested, 5.9% active; Potency, µM (top dose mostly 28.7 µM), hits mostly inhibitors; P. falciparum luciferase growth in erythrocytes, 48 h
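Luciferase-expressing parasites in RBCs, 2% Hct / 0.1% parasitemia final; RPMI 1640 + 0.5% Albumax; 37 C, 5% CO2, one generation; luminescence read-out, lower signal = inhibition.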
Sm TGR block – blocks Schistosoma mansoni thioredoxin glutathione reductase; Potency, µM (series often up to 114 µM), hits mostly inhibitors; 360,000 tested, 3% active; AID 485364; Q962Y6; purified TGR, DTNB reduction, TNB absorbance 405 nm; further: nearly all actives have a fitted effect of over 60% in size
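First, TGR (20 nM dispensed) and NADPH were mixed with compound. Second, a 15 min room-temperature incubation followed. Third, further NADPH and then DTNB were added to start the reaction. Finally, TNB absorbance was monitored kinetically.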
Pf growth 96h – P. falciparum growth inhibition at 96 hours | P. falciparum luciferase reporter growth, 96 h | Potency, µM (series often up to 28.7 µM), hits mostly inhibitors | 320,000 tested, 6.9% active | AID 504834
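Plates of compound plus infected erythrocytes (2% hematocrit, 0.05% parasitemia final) incubate 96 hours, 37 C, 5% CO2. Detection reagent added; reduced luminescence from the parasites' luciferase reporter flags inhibition.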
CHX counter – counter-screen hit for Shiga toxin inhibitors, cycloheximide; cell reporter, cycloheximide protein synthesis inhibition counterscreen; max response, %; 300,000 tested, 12% active; AID 2314; in the data active means max response mostly above about 13%, no sharp cut-off; inactive means mostly below about 14%; further: read at 38.3 µM for the half of the compounds with a filed dose
NS1 function inh – inhibitors of influenza NS1 protein function. 270,000 tested, 0.4% active. Potency, µM (highest dose often 46.1 µM). AID 2326; calls by dose curve; further: actives are rising curves; nearly all actives have a fitted effect of over 50% in size
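A cell-based growth assay was used: compounds that relieve NS1-induced slow growth of budding yeast raise OD600. Assay medium was yeast nitrogen base with ammonium sulphate and -URA supplement, pH 6.0, with 2% galactose.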
Large screens that a line does not name were inactive. Hits are enriched below; roughly 21% of the tested compounds scored in any of these assays. Unless noted, the call rests on the fitted dose curve; in most records, active means well fitted curve in the direction sought with a large enough effect; inconclusive means small, poorly fitted or top-dose-only effect, or another doubt; inactive means no such curve, though single readings can be large; an effect the other way counts as inactive or inconclusive.

CN(CCc1ccccn1)Cc1ccc(Cl)c(Cl)c1	none
Cc1ccc(CN2CCN(c3ccccc3)CC2)o1	none
Nc1c(C(=O)NCCCc2ccccc2)c2nc3ccccc3nc2n1Cc1cccs1	Pf growth 48h 12µM (no result: Pf growth 96h)
Cc1ccc(S(=O)(=O)Nc2nc(-c3ccc(F)cc3)cs2)cc1	CHX counter 13
COc1cccc(/C=N/NC(=O)CN2CC(c3ccccc3)CC2=O)c1O (configuration not stated)	Shiga toxin inh 40.2, Pf growth 96h inconclusive, CHX counter 33.6
Cc1oc(-c2ccccc2)nc1C(=O)OCC(=O)NC(C)c1ccccc1 (configuration not stated)	none (no result: Shiga toxin inh, CHX counter, NS1 function inh)
S=C(Nc1ccccc1)N1CCN(C/C=C/c2ccccc2)CC1	none
COC(=O)C(C)NC(=O)C12CC3CC(C1)CC(c1ccc(C)cc1)(C3)C2 (configuration not stated)	Pf growth 96h inconclusive
Cc1ccnc(NC(=O)CNC(=O)Cc2cccc3ccccc23)c1	none (no result: Shiga toxin inh, CHX counter, NS1 function inh)
CCCCc1nc2cc(C(=O)NCc3ccccn3)ccc2o1	Pf growth 96h 12µM, CHX counter 10
CN1CCN(c2ncnc3c2cnn3-c2cccc(Cl)c2)CC1	none (no result: Shiga toxin inh, Pf growth 48h, Pf growth 96h, CHX counter, NS1 function inh)
COc1ccc(N2CCN(C(=O)c3cc4c(s3)-c3ccccc3OC4)CC2)cc1	none
COc1ccc(N2CCN(CC(=O)c3c[nH]c4ccccc34)CC2)cc1	none
COc1ccc(-c2cc(C(=O)N3CCCC3)c3ccccc3n2)cc1	Shiga toxin inh 45, Pf growth 96h 3.7µM, CHX counter 36
CC(C)CCCC(C)NC(C)C (configuration not stated)	none (no result: Shiga toxin inh, Sm TGR block, CHX counter, NS1 function inh)
CCOC(=O)C1=CN(CC2CCCO2)C=C(C(=O)OCC)C1c1ccccc1C(F)(F)F (configuration not stated)	Pf growth 48h 8.28µM, Pf growth 96h inconclusive (no result: Sm TGR block)
Cc1ccn(CC(=O)N2CCCC(N3CCN(c4ccccc4F)CC3)C2)n1 (configuration not stated)	Pf growth 96h 13µM
CCOc1ccc(NC(=O)NC(C)c2c(-n3cccc3)sc3c2CCN(CC)C3)cc1 (configuration not stated)	none (no result: Shiga toxin inh, Pf growth 48h, Pf growth 96h, CHX counter, NS1 function inh)
CC(C)NC(=O)c1cc(-c2ccc3c(c2)OCO3)on1	Shiga toxin inh 104, Pf growth 96h inconclusive, CHX counter 26
CCc1ccc(C2c3c(-c4ccccc4)n[nH]c3C(=O)N2c2ccc(C(=O)O)cc2)cc1 (configuration not stated)	none (no result: Shiga toxin inh, Pf growth 48h, Pf growth 96h, CHX counter, NS1 function inh)
O=C(NCc1ccc(Cl)cc1)C(=O)N/N=C/c1ccc(Br)cc1	Pf growth 96h inconclusive (no result: NS1 function inh)
COc1ccc2ccccc2c1CNCCc1ccccc1	Pf growth 48h 10.4µM
CN(C)c1ccc(CN(CC2CCCO2)C(=O)c2ccc(Br)cc2)cc1 (configuration not stated)	none (no result: Shiga toxin inh, Pf growth 48h, Pf growth 96h, CHX counter, NS1 function inh)
Cn1c(-c2ccc(N)cc2)nc2ccccc21	Shiga toxin inh 74.8, CHX counter 56.4
CCOC(=O)c1sc2ccccc2c1OC(=O)c1ccc(C)cc1	none
COc1cc(C)nc(Oc2ccc(=O)[nH]n2)n1	CHX counter 22.4
CCc1ccc(NC(=O)C2=C(C)C(=O)OC23CCCCC3)cc1	none (no result: Shiga toxin inh, Pf growth 48h, Pf growth 96h, CHX counter, NS1 function inh)
O=C(Nc1cccnc1)c1ccccc1-c1nc(-c2ccccc2F)no1	Pf growth 96h inconclusive (no result: Pf growth 48h)
COc1cccc(/C=N/NC(=O)c2ccc(=O)n(C)c2)c1O	Pf growth 48h inconclusive
CN(Cc1cnccn1)C(=O)CC1C(=O)NCCN1Cc1ccc(F)cc1Cl (configuration not stated)	Pf growth 96h inconclusive
Cc1ccnc(NCc2c(O)ccc3ccccc23)c1	Sm TGR block inconclusive, Pf growth 96h 0.093µM
COc1cc(/C=N/NC(=O)c2cc(-c3ccccc3)nc3ccccc23)ccc1O	Shiga toxin inh 45, CHX counter 23
COc1ccc(-c2cc(-c3ccco3)[nH]c(=O)c2C#N)cc1	Sm TGR block 3.2µM, NS1 function inh inconclusive
COc1ccc(/C=C2\OC(=O)c3c(OC)cccc32)cc1OC	CHX counter 38
O=C(Nc1ccncc1)Nc1ccc(F)cc1F	Shiga toxin inh 54.2, Pf growth 48h 9.28µM, CHX counter 27.3
COc1ccccc1Nc1nc(N)nc(CN2CCc3ccccc3C2)n1	Pf growth 48h inconclusive
O=C(/C=C/c1cccs1)c1ccc(Br)cc1	Pf growth 96h inconclusive, CHX counter 40
CC(=O)Nc1ccc(NS(=O)(=O)c2ccccc2)c2ccccc12	none (no result: Pf growth 48h)
COc1ccc(Cl)cc1NC(=O)c1noc(C)c1[N+](=O)[O-]	none
Nn1c(COc2cccc(Cl)c2)nc2ccccc2c1=O	Shiga toxin inh 75, Pf growth 96h inconclusive, CHX counter 38
O=C1C[C@H]2C(=O)[C@@H]1[C@@H](C(=O)O)[C@H]2C(=O)O	none (no result: Shiga toxin inh, Pf growth 48h, Sm TGR block, Pf growth 96h, CHX counter)
c1ccc2nc3c(cc2c1)CCCCC3	Shiga toxin inh 44, CHX counter 30
Cc1ccc(C(=O)Nc2cccc(C(=O)N/N=C/c3ccccc3F)c2)cc1	Shiga toxin inh 71.7, Pf growth 96h inconclusive, CHX counter 47.0
Cn1c(CCc2ccc(N)cc2)nc2ccccc21	CHX counter 31.8 (no result: Sm TGR block)
OCCN(Cc1ccccc1)CC1CC=CCC1 (configuration not stated)	none
Clc1ccc(CNc2ccccn2)cc1	Shiga toxin inh 55, CHX counter 31
Cc1[nH]c(=S)sc1Cc1ccc(F)cc1	none

High-throughput results from PubChem.
